# Screening results (PubChem)
# Sampled rows, rich in hits. Any-hit rate of the full collection: about 5.7%.
# GLP-1R agonist = activates the human GLP-1 receptor | AID 624172 | 380,000 compounds, 0.007% hits | HEK293 GLP-1R CRE-luciferase, luminescence, 4-6 h; cells express a hypersensitive GLP-1R form | Potency, µM (highest dose often 45.6 µM), for inactives: top-dose activation, actives largely listed as activators | P43220; also: potency is read from the fitted curve at half-maximal effect; % of control where 0% means no effect
# GLP1R cytotox = cytotoxicity in counter-screen for GLP-1R inverse agonists; HEK293 cAMP-luciferase reporter cells, luminescence, 24 h; Potency, µM (doses to about 38.3 µM), for the others: at the highest dose activity change, negative = inhibition, usual class: inhibitors; 410,000 compounds, 0.13% hits;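 also: loss of luciferase light is scored as toxicity; potency is read from the fitted curve at half-maximal effect; % is scaled to controls: 0 for no effect and ±100 for the full control effect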
#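 Cells in DMEM/10% Nu serum/1% pen-strep, 1536-well format. Pre-incubated 12 h, dosed with 23 nL compound, incubated a further 24 h. Luciferase detection, 12 min at room temp, luminescence.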
# GLP1R inv ag = GLP-1 receptor (human) inverse agonism | AID 624417 | 410,000 compounds, 1.6% hits | P43220 | HEK293 GLP-1R CRE-luciferase, luminescence, 24 h; GLP-1R form is constitutively active | Potency, µM (doses to about 38.3 µM), without a hit: top-dose activity change, negative = inhibition, actives largely listed as inhibitors; also: potency is read from the fitted curve at half-maximal effect; % is scaled to controls: 0 for no effect and ±100 for the full control effect; nearly all actives have a fitted effect of over 55% in size
#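 Constitutively active GLP-1R drives a cAMP-responsive luciferase in stably transfected HEK293 cells; test compounds are added after overnight (12 h) attachment and left 24 hr, and signal loss in luminescence marks inhibition.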
# D3 antag = antagonists of human D3 dopamine receptor | P35462 | D3R cells, DiscoveRx beta-arrestin luminescence, antagonist mode; active compounds read low | AID 652054 | max response, negative = inhibition, % | 360,000 compounds, 2.5% hits; in the data active = max response below about -50%; inconclusive = no clear call, values can overlap the other calls; also: % is scaled to controls: 0 for no effect and ±100 for the full control effect
# Target sequence (P35462 whole entry, looked up): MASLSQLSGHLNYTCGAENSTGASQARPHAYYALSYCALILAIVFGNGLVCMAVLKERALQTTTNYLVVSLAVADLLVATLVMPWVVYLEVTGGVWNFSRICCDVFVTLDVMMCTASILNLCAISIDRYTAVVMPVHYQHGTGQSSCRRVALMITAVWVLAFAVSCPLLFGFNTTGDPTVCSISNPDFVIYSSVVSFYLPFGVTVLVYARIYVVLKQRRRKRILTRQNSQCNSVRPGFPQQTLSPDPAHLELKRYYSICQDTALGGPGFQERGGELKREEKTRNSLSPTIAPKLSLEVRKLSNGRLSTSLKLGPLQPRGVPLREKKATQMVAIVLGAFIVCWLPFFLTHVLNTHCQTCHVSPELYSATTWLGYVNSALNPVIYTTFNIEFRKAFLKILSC
#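 Cells plated overnight at 1500 cells/well, then exposed to library compounds with dopamine controls for 90 minutes at 37 degrees C. DiscoveRx reagent added for 30–60 minutes at room temperature; luminescence read, quantitative HTS format.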
# DRD3 agonist = D3 dopamine receptor (human) agonism; P35462; D3R DiscoveRx beta-arrestin cells, luminescence, 90 min; max activation, %; 410,000 compounds, 0.58% hits; in the data active = max activation above about 30%; also: 0% is about no effect
#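 Agonist mode: compounds and dopamine controls were applied to plated cells for 90 min at 37 degrees C after an overnight attachment at 1500 cells/well. Luminescent read-out followed 30 - 60 minutes at room temperature with DiscoveRx detection reagent.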
# ClpP mod = qHTS Assay for Activators of ClpP; purified B. subtilis ClpP, FRET peptide cleavage, 20 min; Potency, µM (doses to about 57.5 µM), without a hit: at the highest dose activity change, negative = active; 340,000 compounds, 1.9% hits; AID 651965, 2013; active = well fitted falling curve with a large enough effect; inconclusive = small, poorly fitted or top-dose-only effect; inactive = no such curve, though single readings can be large or run the other way; also: potency is read from the fitted curve at half-maximal effect; the source files actives as falling curves though it sought activators and does not explain the sign; nearly all actives have a fitted effect of over 65% in size
#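 FRET quenching reversal measured ClpP activation: 10 microg/mL B. subtilis ClpP at pH 8 with the FRET-FV decapeptide, read at 430 nm after 320 nm excitation. The 20-min minus 0-min signal was scaled between DMSO/no-enzyme wells and ADEP (5.8 microM final).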
# Starred values were filed as active, the others as inactive; i = inactive; ? = inconclusive; . = not tested or not shown; ! = not confirmed by another sample. Unless noted, calls follow the shape of the dose curve; as a rule, active = well fitted curve in the direction sought with a large enough effect; inconclusive = small, poorly fitted or top-dose-only effect, or another doubt; inactive = no such curve, though single readings can be large; an effect the other way counts as inactive or inconclusive.
SMILES,GLP-1R agonist,GLP1R cytotox,GLP1R inv ag,D3 antag,DRD3 agonist,ClpP mod
COC(=O)C1=CN(C2CC2)C=C(C(=O)OC)C1c1ccc(C(=O)OC)cc1,5%,153%,3%,-10,4,32µM*
O=C1CCCC(O)=C1C(C#Cc1ccccc1)C1=C(O)CCCC1=O,3%,-24%,-18%,-61*,-5,-2%
CCO[C@@H]1OC(C(=O)N2CCCCCCC2)=C[C@H](c2ccc(C(F)(F)F)cc2)[C@H]1CCCO,20%,1%,10µM*,-9,-12,-2%
COCc1nnc(NC(=O)c2ccc(S(=O)(=O)N(CC(C)C)CC(C)C)cc2)o1,-2%,-24%,?,9,7,3%
C[C@H](CO)N1C[C@H](C)[C@@H](CN(C)S(=O)(=O)c2ccccc2)Oc2ccc(NC(=O)CCC(F)(F)F)cc2C1=O,19%,-7%,7%,4,35*,-1%
Cc1cc(C)c(NC(=O)c2ccc(CNS(=O)(=O)c3cc(C(F)(F)F)ccc3Cl)cc2)c(C)c1,-34%,?,6.3µM*,-25,-7,-19%
O=C(Nc1ccc(C(F)(F)F)cc1)C(Cc1ccccc1)n1cccc1 (stereo unspecified),.,-28%,?,.,-9,-17%
COc1ccc(S(=O)(=O)N2CCCCC2)cc1NC(=O)C1CC1(Cl)Cl (stereo unspecified),7%,-4%,-10%,22,4,0%
O=C(NCc1nc(-c2ccc(C(F)(F)F)cc2)no1)Nc1ccc(OC(F)(F)F)cc1,0%,?,2.8µM*,-7,-2,.
Cn1c(=O)c([N+](=O)[O-])c(-n2ccnc2)c2ccccc21,-5%,?,?,-51*,-22,-1%
O=c1[nH][nH]c(C(F)(F)F)c1C=NCc1ccc(Cl)cc1,-6%,-18%,-14%,-84*,-3,1%
CCN1CCCC1CNC(=O)c1[nH]c2ccc(OC)cc2c1C (stereo unspecified),0%,-6%,?,-61*,-15,3%
CC(=O)Nc1ccccc1OCC(=O)NCCc1ccc(Cl)cc1Cl,0%,2%,-11%,20,1,32µM*
Cc1c(C)c2cc(Cl)c(O)c(CN3CCN(C)CC3)c2oc1=O,-5%,i,3%,-12,-1,16%
N/C(Cc1cccc2ccccc12)=N\OC(=O)Cc1cccs1,-4%,5%,?,-10,5,0%
c1ccc2c(c1)Oc1ccccc1S2,-3%,4%,5%,23,-1,-1%
O=C(NCCc1ccc(Cl)cc1)C(=O)NCC(c1cccs1)S(=O)(=O)c1cccs1 (stereo unspecified),.,-2%,4%,.,16,-3%
CN(C)c1ccc(/C=N\Nc2ccc([N+](=O)[O-])cc2[N+](=O)[O-])cc1Br,.,.,.,.,.,0%
CCc1cccc(CC)c1NC(=O)NC1CCCCC1,0%,7%,8%,5,1,-13%
Clc1cccc(CSc2nncn3c2cc2sccc23)c1,.,-3%,?,.,-10,10%
Cc1ccc(C)c(S(=O)(=O)Nc2ccc(C(=O)NCC(c3ccco3)N3CCCCC3)cc2)c1 (stereo unspecified),1%,?,?,-19,-28,1%
O=C(NCC(c1cccnc1)N1CCc2ccccc2C1)C(=O)Nc1ccccc1F (stereo unspecified),.,1%,-15%,.,5,-1%
Cc1ccc(CCNS(=O)(=O)c2c(C)nc3sc(C)c(C)n3c2=O)cc1,.,-8%,7%,.,4,6.3µM*
CC(C)CN1CC(C)C(=O)NC1=S (stereo unspecified),2%,1%,11%,14,7,28µM*
O=C(NCc1cccc(C(F)(F)F)c1)c1cccc2c1C(=O)c1ccc(N3CCC(Cc4ccccc4)CC3)cc1S2(=O)=O,-1%,58%,7%,5,10,1%
CCCCCCSc1cccc(-c2nc3ccc(Cl)cn3c2NCCCC)c1,?,-5%,17%,53,33*!,-5%
CC(C)C(=O)NC(c1ccco1)c1c(O)ccc2ccccc12 (stereo unspecified),1%,-11%,?,11,22,22µM*
CCOC(=O)N1CCN(C(=O)COc2ccc3c(c2)C(=O)CC2(CCN(C(C)=O)CC2)O3)CC1,-3%,4%,9%,-9,6,16µM*
